Hits are enriched below; roughly 12% of the tested compounds scored in any of these assays.
USP17 inh = human USP17-like deubiquitinase inhibition. 47,000 tested, 6.5% active. inhibition, % at 50 µM. purified USP17, Ub-rhodamine cleavage fluorescence, 3 h. AID 1645855
USP28 inh = inhibitors of human USP28 deubiquitinase | Q96RU2 | purified USP28, Ub-rhodamine cleavage fluorescence, 30 min | 47,000 tested, 3% active | inhibition, % at 25 µM | AID 1645857
USP30 inh = inhibitors of human USP30 deubiquitinase | Q70CQ3 | purified USP30, Ub-rhodamine cleavage fluorescence | inhibition, % at 25 µM | 47,000 tested, 5.3% active
OTUD3 block = inhibitors of human OTUD3 deubiquitinase. purified OTUD3, Ub-rhodamine fluorescence, 2 h. 47,000 tested, 0.7% active. inhibition, % at 25 µM
Target sequence (Q5T2D3 whole entry, looked up): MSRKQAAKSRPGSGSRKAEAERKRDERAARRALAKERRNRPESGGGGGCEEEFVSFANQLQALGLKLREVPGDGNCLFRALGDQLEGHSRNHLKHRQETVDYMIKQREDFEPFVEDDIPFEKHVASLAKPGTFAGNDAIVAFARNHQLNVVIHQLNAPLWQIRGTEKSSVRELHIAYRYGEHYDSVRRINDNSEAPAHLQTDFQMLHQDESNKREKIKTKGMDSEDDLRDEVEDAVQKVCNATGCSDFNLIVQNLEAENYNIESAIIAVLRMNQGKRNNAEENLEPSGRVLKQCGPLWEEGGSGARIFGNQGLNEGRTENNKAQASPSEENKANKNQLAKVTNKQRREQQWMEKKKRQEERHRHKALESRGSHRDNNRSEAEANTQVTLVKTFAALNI
* marks the source's active call; other numbers are inactive results. Cut-off read from the data, not from the text of the source: active = inhibition above about 30%; inactive = the rest.

Screening O=C1OC(C(=O)Nc2nc3c(ccc4ccccc43)s2)Cc2ccccc21 (centres undefined) returned USP17 inh 39*, USP28 inh 6, USP30 inh 9 and OTUD3 block 15.
For CC1C[C@@H]2OC2/C=C\C=C\C(=O)Cc2c(Cl)c(O)cc(O)c2C(=O)O1 (some centres undefined) the results were USP17 inh 21, USP28 inh 7, USP30 inh 17 and OTUD3 block 16.
`Cc1noc(-c2cc(=O)n(CC(=O)NCc3ccccc3F)c3ccccc23)n1` gave USP17 inh 58*, USP28 inh 8, USP30 inh 46* and OTUD3 block 3.
For O=c1c(NCc2ccc(F)cc2)nccn1-c1ccc2c(c1)OCCO2 the results were USP17 inh -2, USP28 inh 19, USP30 inh 3 and OTUD3 block 2.
CCn1c(=N)n(CCOc2ccc(F)cc2)c2ccccc21 was read as USP17 inh 6, USP28 inh 97*, USP30 inh 39* and OTUD3 block -5.
CC(CNC(=O)c1nc(-c2ccc3c(c2)OCC(=O)N3C)no1)c1ccccc1 (centres undefined) was read as USP17 inh 3, USP28 inh 39*, USP30 inh 29 and OTUD3 block 10.
COc1ccc(NC(=O)CC(C)CC(=O)Nc2ccc(C(C)C)cc2)c(OC)c1 (centres undefined) was read as USP17 inh 46*, USP28 inh 2, USP30 inh 20 and OTUD3 block 14.
`CCN1CC2(CC1=O)CN(C(=O)c1ccccc1)CCN(C(=O)C(C)C)C2` (centres undefined) gave USP17 inh 5, USP28 inh 8, USP30 inh 25 and OTUD3 block 16.
Screening COc1ccc2c(C(O)CN3CCN(c4ccc(F)cc4)CC3)c[nH]c2c1 (centres undefined) returned USP17 inh -20, USP28 inh -9, USP30 inh -40 and OTUD3 block -14.
Screening NC1=CC(=O)C(Nc2ccccc2O)=CC1=O returned USP17 inh 42*, USP28 inh -5, USP30 inh -35 and OTUD3 block -7.
O=C(Cc1cccnc1)N[C@@H]1CC[C@@H](Oc2ccccc2)[C@@H](O)[C@@H]1O was read as USP17 inh 31*, USP28 inh 7, USP30 inh 18 and OTUD3 block 1.
COc1ccc(NC(=O)c2ccc(-c3ccc(N4CCCC4)nn3)cc2)c(OC)c1 was read as USP17 inh 41*, USP28 inh 13, USP30 inh 6 and OTUD3 block 10.
For Cc1cccc(CNS(=O)(=O)c2ccc(-c3cc(C)no3)s2)c1 the results were USP17 inh 36*, USP28 inh 16, USP30 inh 29 and OTUD3 block 11.
Screening COc1ccc(CNC(=O)C2COc3ccc(OC)cc3C2)cc1 (centres undefined) returned USP17 inh 34*, USP28 inh 21, USP30 inh 0 and OTUD3 block 7.
Cc1ccccc1NS(=O)(=O)c1ccc2c(c1)NC(=O)C(C)CS2 (centres undefined) was read as USP17 inh -5, USP28 inh 9, USP30 inh 8 and OTUD3 block 0.
Cc1cc(N)n(-c2nc3ccccc3n2Cc2c(F)cccc2Cl)n1 was read as USP17 inh 9, USP28 inh 10, USP30 inh 24 and OTUD3 block 7.
`O=C(Nc1ccc(N2CCOCC2)cc1)C(Cc1ccccc1)NS(=O)(=O)c1ccc2c(c1)OCCO2` (centres undefined) gave USP17 inh -7, USP28 inh 37*, USP30 inh -10 and OTUD3 block -5.
Screening O=C(Cn1c(=O)n(Cc2ccncc2)c(=O)c2ncccc21)Nc1ccc(F)cc1 returned USP17 inh -13, USP28 inh -11, USP30 inh -18 and OTUD3 block -5.
`O=C1OC(C(=O)N2CCN(S(=O)(=O)c3ccc(F)cc3)CC2)Cc2ccccc21` (centres undefined) gave USP17 inh 0, USP28 inh 0, USP30 inh -29 and OTUD3 block 3.
For CCc1nccn1Cc1noc(-c2ccc(C)c(C)c2)n1 the results were USP17 inh 0, USP28 inh 39*, USP30 inh -3 and OTUD3 block -3.
O=C(Nc1ccccc1)C1CCN(C(=O)c2cc(-c3ccncc3)n[nH]2)CC1 was read as USP17 inh -2, USP28 inh -1, USP30 inh -59 and OTUD3 block -3.
`COc1ccc(CCNC(=O)c2ccc3c(c2)N(Cc2cc(C)ccc2C)C(=O)c2ccccc2S3(=O)=O)cc1OC` gave USP17 inh 0, USP28 inh 0, USP30 inh -7 and OTUD3 block -5.
Cc1nc(-c2ccccc2F)sc1C(=O)Nc1cccnc1 was read as USP17 inh 54*, USP28 inh 11, USP30 inh -102 and OTUD3 block -15.
For COc1ccc(-n2nc3c(c2NC(=O)/C=C\c2ccccc2)CS(=O)(=O)C3)cc1 the results were USP17 inh -10, USP28 inh -9, USP30 inh -10 and OTUD3 block -11.
Screening Cc1nnc(-c2cnn(-c3ccccc3)c2N)n1CC1CCCO1 (centres undefined) returned USP17 inh 3, USP28 inh 0, USP30 inh 9 and OTUD3 block 1.
`Cn1c(=O)c(C(=O)Nc2ccc(Br)cc2)cc2cccnc21` gave USP17 inh 17, USP28 inh 16, USP30 inh 18 and OTUD3 block 11.
For CC(NC(=O)c1c(O)c2cnn(Cc3ccccc3)c2[nH]c1=O)c1ccccc1 (centres undefined) the results were USP17 inh 12, USP28 inh -1, USP30 inh -145 and OTUD3 block -7.
Cn1c(=O)c2c(SCC(=O)N3CCCC3)nc(-c3ccccc3)nc2n(C)c1=O was read as USP17 inh 7, USP28 inh -3, USP30 inh 2 and OTUD3 block 4.
For Cc1cc2cc3c(cc2n2c(=O)n(CCN4CCCC4)nc12)OCO3 the results were USP17 inh 47*, USP28 inh 10, USP30 inh 42* and OTUD3 block 4.
For C/C=C\C1=CC(=O)[C@]23C[C@H]2[C@]2(C)CO[C@@]1(O)[C@@]3(O)O2 the results were USP17 inh 52*, USP28 inh -9, USP30 inh -137 and OTUD3 block -45.
For CC(C)c1nc(CN2CCc3ccccc3C2)cc(=O)[nH]1 the results were USP17 inh 13, USP28 inh 11, USP30 inh 8 and OTUD3 block 12.
Cc1ccc(-n2nnc(C(=O)NC3CCCCC3)c2N)cc1 was read as USP17 inh 53*, USP28 inh 0, USP30 inh 2 and OTUD3 block 5.
`CCc1ccccc1NC(=O)c1cc(-c2ccccn2)n[nH]1` gave USP17 inh 73*, USP28 inh 13, USP30 inh 38* and OTUD3 block 18.
Cc1nn2c(C)c(C(=O)Nc3ccccc3)nnc2c1-c1ccc(F)cc1 was read as USP17 inh 5, USP28 inh 2, USP30 inh -12 and OTUD3 block 3.

From PubChem BioAssay
